PubChem BioAssay AID504411 (The Scripps Research Institute Molecular Screening Center, 2011)
Hit rate of the full screen: of about 340,000 compounds, about 200 (0.059%) were called active. The entries come from a sample that favours actives as a whole. A number with no mark means an inactive call. No stated cut-off is given here; in the data, active means inhibition above about 34%; inactive means the rest.

Target: Diacylglycerol lipase-beta (Homo sapiens) (UniProt Q8NCG7)
Experiment: DAGLB lipase inhibitors, primary screen, biochemical, fluorescence, HTS (AID 504411);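 further: 0% = enzyme with vehicle and 100% = wells lacking enzyme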
Conditions: HEK293T DAGLB membrane lysate, EnzChek fluorogenic substrate; at 5.17 µM; active compounds read high

Diacylglycerol lipase-beta (Homo sapiens), sequence (Q8NCG7 whole entry, looked up): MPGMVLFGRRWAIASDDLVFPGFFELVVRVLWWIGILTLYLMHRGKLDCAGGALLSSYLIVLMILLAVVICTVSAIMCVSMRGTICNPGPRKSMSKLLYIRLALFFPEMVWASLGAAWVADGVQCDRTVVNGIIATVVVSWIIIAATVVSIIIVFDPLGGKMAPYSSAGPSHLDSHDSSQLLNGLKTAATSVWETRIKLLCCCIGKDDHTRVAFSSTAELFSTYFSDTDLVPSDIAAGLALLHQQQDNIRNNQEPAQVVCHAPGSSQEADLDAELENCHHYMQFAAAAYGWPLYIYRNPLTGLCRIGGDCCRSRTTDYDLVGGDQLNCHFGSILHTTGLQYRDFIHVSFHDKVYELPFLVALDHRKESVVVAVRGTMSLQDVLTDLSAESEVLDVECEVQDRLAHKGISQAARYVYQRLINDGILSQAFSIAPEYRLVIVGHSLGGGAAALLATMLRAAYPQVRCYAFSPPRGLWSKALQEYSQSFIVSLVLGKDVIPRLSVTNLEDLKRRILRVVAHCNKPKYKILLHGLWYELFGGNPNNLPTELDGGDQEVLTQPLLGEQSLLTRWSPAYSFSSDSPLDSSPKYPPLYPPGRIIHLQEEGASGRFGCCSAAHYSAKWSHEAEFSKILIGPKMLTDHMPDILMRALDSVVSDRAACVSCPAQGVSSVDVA

Structure (SMILES)	inhibition
CCOC(=O)C1=NN(c2ccc(Cl)cc2)/C(=C/C2=NCCc3cc(OC)c(OC)cc32)S1	3.17%
CCOC(=O)C1CCN(C(=O)Nc2ccc(C)c(Cl)c2)CC1	0.52%
CCCCn1c(N)c(N(CC(C)C)C(=O)C2CSC3(C)CCC(=O)N23)c(=O)[nH]c1=O (configuration not stated)	0.2%
COc1ccccc1C(=O)NC(=O)COC(=O)C1CC1	3.34%
COc1cccc(/C=C2\SC(=S)N(CCCC(=O)N3CCOCC3)C2=O)c1	-4.26%
O=C1C=C(NCCNc2c(F)c(F)c(CO)c(F)c2F)CCC1	0.21%
CN(c1ccccn1)c1ncnc2[nH]ncc12	0.01%
COc1ccc(CN2CCN(Cc3cn(C)nc3-c3ccccc3)CC2CCO)c(C)c1C (configuration not stated)	-4.22%
O=C(c1cccs1)N1CCCC(c2nc(-c3ccc(F)cc3)no2)C1 (configuration not stated)	-7.27%
COc1cccc(N(C(=O)CNC(=O)c2ccco2)C(C(=O)NC2CCCCC2)c2cccnc2)c1 (configuration not stated)	-2.11%
C=CCOc1nc2c(c(=O)n(C)c(=O)n2C)n1Cc1ccc(Cl)cc1Cl	-0.75%
CCC(=O)Nc1ccc(S(=O)(=O)NCC2CCCO2)cc1 (configuration not stated)	0.13%
CCOC(=O)c1sc(/N=C/Nc2nc(C)c(C(=O)OCC)s2)nc1C	-0.89%
CCOc1ccccc1OCCCNCc1ccccc1	-2.73%
O=C(Cc1ccc(Cl)cc1)NCc1nc(-c2ccccc2)no1	-5.92%
O=c1[nH]c(=O)n(Cc2ccco2)c2c1C(C(F)(F)F)(C(F)(F)F)N=C(c1ccco1)N2	-0.13%
O=C1C(=O)N(CCN2CCOCC2)C(c2ccccn2)/C1=C(/O)c1ccc(Cl)cc1 (configuration not stated)	1.82%
COc1cccc(NC(=S)NC(=O)c2c(Cl)c(C)nn2C)c1	-24.9%
O=C1COc2ccc(C(=O)COC(=O)c3ccccc3Cl)cc2N1	-2.51%
CC(=O)c1c(C)[nH]c(C(=O)CN2C(=O)NC(C)(C)C2=O)c1C	2.12%
Cc1cc(NC(=O)Nc2c[nH]c(=O)[nH]c2=O)ccc1Br	-0.76%

Structure (SMILES)	inhibition
CCN(CC(=O)Nc1ccc(NC(C)=O)cc1)C(=O)CSC(=S)N1CCCC1	-0.87%
CC1(C)OC(=O)C(=CNC(CO)C(=O)O)C(=O)O1 (configuration not stated)	-0.76%
COc1ccccc1NS(=O)(=O)c1ccc(C(=O)N2CCN(c3ccccc3O)CC2)cc1	3.47%
CC(=O)Nc1ccc(N2C(=O)C3C4CC(=O)C(c5ccccc54)C3C2=O)cc1 (configuration not stated)	2.73%
COC(=O)c1cccc(N2C(=O)C3C4C=CC(CC4)C3C2=O)c1 (configuration not stated)	-2.32%
C=CCC(NCCCO)c1cccc(OC)c1OC (configuration not stated)	-0.64%
Cc1ccc2cccc(O)c2[n+]1[O-]	1.39%
Cc1ccc(OCCCCN2CCCCC2)c(Br)c1	1.62%
CCOC(=O)c1c(NC(=O)CCCN2CCOCC2)sc2c1CC(C)(C)OC2	-0.04%
CCC1C=C(c2ccccc2)C=CN=C1N(CC)CC (configuration not stated)	-3.08%
CS(=O)(=O)N1CCCC(C(=O)Nc2ccccc2C(F)(F)F)C1 (configuration not stated)	-1.81%
CCn1c(SCC(=O)N2CCCC2=O)nc2ccccc21	-0.5%
COCc1ccc(CN2CCC(Oc3ccc(C(=O)NCc4ccccn4)cc3)CC2)o1	-0.42%
CCOC(=O)C1=C(C)OC(N)=C(C#N)C1c1cncc(-c2ccc(F)cc2)c1 (configuration not stated)	-3.22%
COc1cccc(NC(=O)CN(C)CC(=O)c2c(N)n(Cc3ccccc3)c(=O)n(C)c2=O)c1	0.04%
COc1cc(NC(=O)CCS(=O)(=O)c2ccc3c(c2)oc(=O)n3C)cc(OC)c1	-2.39%
C=CCN(C(=O)Cn1ncc2c1-c1cc(C)ccc1OC2)c1ccccc1	-2.66%
Cc1ccccc1C(=O)N1CCC(C(=O)Nc2ccc(S(=O)(=O)N(C)C(C)C)cc2)CC1	-0.44%
c1ccc2c(c1)OCCOCCOCCO2	0.06%
CCOc1ccc(Br)cc1S(=O)(=O)Nc1cccc(S(=O)(=O)N(CC)CC)c1	-0.11%
Cc1ccc(S(=O)(=O)/N=C2\C=C(NS(=O)(=O)c3ccc(C)cc3)C(=O)c3ccccc32)cc1	38.9% (active)

Structure (SMILES)	inhibition
Cc1nn(C)c(C)c1CN(C(=O)CCc1nnc(Cc2c[nH]c3ccccc23)o1)C(C)C	1.36%
Cc1ccc(/C=N/NC(=O)COc2ccccc2-c2ccccc2)cc1	-8.44%
CCCN1C(=O)C(NS(=O)(=O)c2ccc(N)cc2)(C(F)(F)F)C(C(=O)OC)=C1C (configuration not stated)	0.93%
CN1CCC(=NNC(=O)CN(c2cccc(Cl)c2)S(C)(=O)=O)CC1	-3.34%
CCOc1ccc(-n2cnc3c(=O)[nH]c(N)nc32)cc1	0.5%
O=[N+]([O-])c1cc(S(=O)(=O)CCCN2CCOCC2)ccc1F	-0.41%
CCCNC(=O)CCn1cc(-c2ccc(OC)cc2)nc1CCN	-2.88%
COc1ccc(C(=O)OCC(=O)Nc2cc(C)on2)cc1F	1.42%
Cc1ccc(Cl)c(NC(=O)CN(C)CC(=O)Nc2ccc(F)c(F)c2F)c1Cl	2.92%
COCc1cc(C)n(CC(=O)NCC2CCCO2)c(=O)c1C#N (configuration not stated)	0.87%
CCN(CC(=O)NCCCN1CCOCC1)S(=O)(=O)c1cc(Cl)ccc1Cl	3.54%
O=c1c2ccccc2nc2n1C(CSCc1cccc(C(F)(F)F)c1)CS2 (configuration not stated)	-3.32%
Cc1ccccc1C(=O)NNC(=O)CN1C(=O)c2ccccc2C1=O	0.77%
Cc1c(C(=O)NCC(c2ccco2)N2CCCC2)oc2ccc(Cl)cc12 (configuration not stated)	-3.86%
Cc1ccc(CC(=O)N(C)CC(=O)N(CC(C)C)c2c(N)n(CC(C)C)c(=O)[nH]c2=O)cc1C	1.88%
O=c1oc(-c2ccccc2NS(=O)(=O)c2ccc(Cl)cc2)nc2ccccc12	6.09%
CCCN(CCC)S(=O)(=O)c1ccc(C(=O)N2CC3CCC(CC3)C2)cc1	-8.08%
CC(Sc1nncn1C)C(=O)Nc1cc(C(F)(F)F)ccc1N1CCOCC1 (configuration not stated)	0.9%
COc1ccc(C2=NS(=O)(=O)N(C)C(C(=O)NC(C)c3ccccc3)=C2)cc1 (configuration not stated)	-1.27%
COc1ccc(-c2cc(C(F)(F)F)nc(S(C)(=O)=O)n2)cc1OC	-5.4%
